Test results published in PubChem BioAssay AID463173 (ICCB-Longwood Screening Facility, Harvard Medical School, 2010).
Screen size: about 52,000 compounds; about 4,300 (8.3%) were called active. This is one part of a sample in which actives are shown more often than they occur. Cut-off read from the data, not from the text of the source: active = survival mostly below about 52% (no sharp cut-off); inactive = mostly above about 56%.

The compounds below were run on DeltatarO mutant (assay: growth inhibition of S. aureus wild type versus tarO mutant, primary screen, teichoic acid synthesis inhibitors, RN4220, OD600 (AID 463173)). Details: OD600, 18 h, stronger effect = lower value, screened at 18.75 µg/mL (by protocol).

Row | Structure (SMILES) | survival
1 | Cc1sc2c(c1C)c(=O)n(Cc1ccccc1)c(=O)n2Cc1ccc(F)cc1 | 109% (inactive)
2 | Cc1cc(C)cc(NC(=O)C(C)N2Cc3ccccc3C2=O)c1 (stereo not given) | 91% (inactive)
3 | CCOc1ccccc1NC(=O)Cn1c(=O)n(Cc2nc(C)no2)c(=O)c2ccccc21 | 81% (inactive)
4 | CC(=O)Nc1ccc(/C=C/c2noc(-c3ccccc3O)n2)cc1 | 75% (inactive)
5 | CCCCOC(=O)c1ccc(Nc2ncnc3[nH]ncc23)cc1 | 55% (inactive)
6 | O=C1c2[nH]nc(-c3ccccc3O)c2C(c2ccc(Cl)cc2)N1CCc1ccccc1 (stereo not given) | 4% (active)
7 | CC1CCC(N2CC(=O)N(C3CCCCC3)C(c3ccc(F)cc3)C2=O)CC1 (stereo not given) | 82% (inactive)
8 | Cc1ccc(NC2OC(=O)c3ccccc32)cc1 (stereo not given) | 31% (active)
9 | O=C(CSc1nc2c([nH]c3ccccc32)c(=O)n1-c1ccc(Cl)cc1)N1CCCCCC1 | 76% (inactive)
10 | Cc1cccc(NC(=O)CSc2nc(=O)n(Cc3ccccn3)c3c2CCC3)c1C | 85% (inactive)
11 | COc1cc(OC)cc(C(=O)Oc2c(Sc3ccccc3)c(C)nn2C(C)(C)C)c1 | 43% (active)
12 | O=C(Nc1ccc(F)cc1F)C1CCCN1S(=O)(=O)c1cccc2nsnc12 (stereo not given) | 94% (inactive)
13 | CC(=O)N1CCC(N(Cc2ccco2)C(=O)Nc2cccc(C)c2)CC1 | 130% (inactive)
14 | COc1ccc(-c2cc3ccc(O)c(CN4CCCC4)c3oc2=O)cc1OC | 116% (inactive)
15 | O=C(O)CCc1ccco1 | 98% (inactive)
16 | c1ccc(CSc2nc3ncccc3[nH]2)cc1 | 93% (inactive)
17 | Cc1ccc(NS(=O)(=O)c2ccc3c(c2)N(C)C(=O)CC(=O)N3C)cc1Cl | 72% (inactive)
18 | CCCCN(Cc1ccccc1)S(=O)(=O)c1cc(Br)cc2c1N(C(=O)C1CC1)CC2 | 57% (inactive)
19 | CCS(=O)(=O)c1ncc(Cl)c(C(=O)Nc2ccccc2)n1 | 52% (inactive)
20 | Cc1ccccc1C(=O)Nc1c(C)nc2ccccn2c1=O | 37% (active)
21 | COc1ccc(CNC(=O)C(CCSC)NS(=O)(=O)c2ccc3c(c2)oc(=O)n3C)cc1 (stereo not given) | 69% (inactive)
22 | Cc1ccc(NC(=O)c2sc3ccccc3c2Cl)cc1 | 66% (inactive)
23 | COc1ccc(CNC(=O)CSc2nc(-c3ccc(OC)cc3)cc(C(F)(F)F)n2)cc1 | 83% (inactive)
24 | CC(C)c1ccc(OC(=O)c2cc(-c3ccccc3)on2)cc1 | 109% (inactive)

Row | Structure (SMILES) | survival
25 | Cc1oc2ncnc(N3CCOCC3)c2c1C(=O)N1CCN(c2cccc(C(F)(F)F)c2)CC1 | -5% (active)
26 | CCc1ccc(-c2cn3c(n2)sc2cc(C(=O)NCCc4ccc(OC)cc4OC)ccc23)cc1 | 59% (inactive)
27 | CN(C)c1ccc(CNC(=O)CN2C(=O)CSc3ccc(S(=O)(=O)N4CCCC4)cc32)cc1 | 80% (inactive)
28 | CCN(CC)c1cc(C)c2cc(NC(=O)c3cccc(OC)c3)ccc2n1 | 40% (inactive)
29 | CCC(=O)N1CCc2cc(Br)cc(S(=O)(=O)N3CCC(C(=O)Nc4cccc(C)c4)CC3)c21 | 80% (inactive)
30 | O=S(=O)(c1ccc(F)cc1)N(Cc1nc(-c2ccc(Cl)cc2)no1)C1CCCCC1 | 76% (inactive)
31 | COc1ccccc1C(=O)Nc1nnc(SCc2cc(=O)c3cc(Cl)ccc3[nH]2)s1 | 62% (inactive)
32 | COc1ccc2oc(=O)c(C(=O)NCCc3c(C)[nH]c4ccc(F)cc34)cc2c1 | 46% (inactive)
33 | CC(C)c1ccc(CN(Cc2ccco2)c2cnc(S(C)(=O)=O)nc2C(=O)Nc2ccccc2)cc1 | 44% (active)
34 | O=C(Nc1cccc(Cl)c1Cl)c1ccc2c(c1)N(Cc1cccc(Cl)c1)C(=O)c1ccccc1S2(=O)=O | 108% (inactive)
35 | COc1ccc(NC(=O)C2(c3cccs3)CCOCC2)cc1Cl | 91% (inactive)
36 | COc1cccc(NC(=O)c2sc3nc(C)c(C(=O)Nc4ccc(C)cc4C)c(-c4ccco4)c3c2N)c1 | 79% (inactive)
37 | Cc1nc2sc(C(=O)N(C)Cc3ccccc3)c(NC(=O)c3ccccc3)c2c(C)c1Cl | 60% (inactive)
38 | COCCNC(=O)CN1C(=O)c2cccnc2Oc2ccc(Cl)cc21 | 85% (inactive)
39 | COc1ccc(NC(=O)Cn2nnc(C(=O)Nc3ccc(C)c(F)c3)c2N)cc1Cl | 118% (inactive)
40 | CCOC(=O)c1oc2c(c1C)-c1nn(Cc3ccc(Cl)cc3)cc1CC2 | 16% (active)
41 | Cc1ccc(OC(C)C(=O)N2CCN(CCc3ccncc3)CC2)cc1C (stereo not given) | 52% (inactive)
42 | COc1cc(OC)c(NC(=O)Nc2nnc(N(C)C3CCCCC3)s2)cc1Cl | 23% (active)
43 | Cc1nc2nc(SCC(=O)Nc3cccc(Cl)c3)nn2c(C)c1Cc1ccccc1 | 85% (inactive)
44 | COc1ccc2oc(=O)c(C(=O)N3CCN(c4ccc(C)cc4)CC3)cc2c1 | 91% (inactive)
45 | COc1ccc(Nc2nc(Nc3ccc(OC)cc3OC)nc(N3CCOCC3)n2)c(OC)c1 | 14% (active)
46 | c1ccc2c(c1)ncn2CCn1cnc2ccccc21 | 100% (inactive)
47 | COc1ccc(NC(=O)CCCn2c(=O)c3cccn3c3ccccc32)c(OC)c1 | 57% (active)
48 | CCOC(=O)c1ccc(NC(=O)c2cn(-c3ccccc3)nc2-c2ccc(C)cc2)cc1 | 57% (inactive)

Row | Structure (SMILES) | survival
49 | CCOC(=O)CNc1c(-c2ccc(OC)cc2)nc2ccc(Cl)cn12 | 58% (inactive)
50 | CCOc1ccc(-c2nc3c(c(CC)nn3-c3ccccc3)c3cc(OC)c(OC)cc23)cc1 | 78% (inactive)
51 | CCC(=O)N1CCc2cc(S(=O)(=O)NC(CC(C)C)C(=O)NCc3cccc(OC)c3)ccc21 (stereo not given) | 73% (inactive)
52 | CC(C)CNS(=O)(=O)c1ccc(S(=O)(=O)N2CCCC(C(=O)NC3CCCCC3)C2)cc1 (stereo not given) | 75% (inactive)
53 | Cc1ccc(Cl)cc1NC(c1ccc(F)cc1)c1nnc(-c2ccccc2)o1 (stereo not given) | 86% (inactive)
54 | CCOC(=O)c1ccc(NC(=O)Cn2nc3c4ccccc4n(Cc4cccc(F)c4)cc-3c2=O)cc1 | 82% (inactive)
55 | COc1ccccc1NC(=O)c1c(NCc2ccc(OC)c(OC)c2OC)sc2c1CCCC2 | 93% (inactive)
56 | CCOc1ccccc1NC(=O)C(C)N(c1ccccc1)S(C)(=O)=O (stereo not given) | 91% (inactive)
57 | CCOC(=O)N1CCc2c(sc(NCc3sccc3C)c2C(=O)Nc2ccccc2OCC)C1 | 94% (inactive)
58 | COc1ccc(CNCC#N)cc1OC | 77% (inactive)
59 | CCNc1nc(Oc2ccc(=O)n(-c3ccccc3)n2)nc(N(C)C)n1 | 84% (inactive)
60 | COc1cccc(CNC(=O)Cn2cc3c(n2)-c2c(oc(C(=O)N4CCCC4)c2C)CC3)c1 | 76% (inactive)
61 | C=CCn1c(SCC(=O)c2cccs2)nc2sc(C)cc2c1=O | 93% (inactive)
62 | Cc1cc(C)cc(S(=O)(=O)Nc2cccc(-c3ccc(N4CCOCC4)nn3)c2)c1 | 86% (inactive)
63 | CCCCC1CCC(CCCC(C)CCC(=O)O)CC1 (stereo not given) | -4% (active)
64 | CC1CCCN(Cc2c(O)ccc3c(=O)c(-c4ccc(Cl)cc4)c(C(F)(F)F)oc23)C1 (stereo not given) | 46% (active)
65 | Clc1ccc(-c2csc(=Nc3ccccc3)n2Cc2ccc3c(c2)OCO3)cc1 | 95% (inactive)
66 | CCC(C(=O)N1CCN(c2cc(Cl)ccc2C)CC1)n1nc(C)n2c(cc3occc32)c1=O (stereo not given) | 69% (inactive)
67 | Cc1ccc(C)c(CN2C(=O)C(O)(c3c[nH]c4ccccc34)c3ccccc32)c1 (stereo not given) | 142% (inactive)
68 | CC(=O)Nc1ccc(NC(=O)c2cc(-c3cccs3)on2)cc1 | 78% (inactive)
69 | Cc1ccc(C(c2sc3nc(-c4ccco4)nn3c2O)N2CCN(Cc3ccccc3)CC2)cc1 (stereo not given) | 112% (inactive)
70 | CCOC(=O)c1ccc(NC(=O)c2ccc3c(c2)c(C)c(C)n3Cc2ccc(F)cc2)cc1 | 91% (inactive)
71 | COc1ccccc1CNC(=O)c1cccn1-c1nnc(N2CCCC2)s1 | 92% (inactive)
72 | CCOC(=O)c1cc2occc2n1C(C)C(=O)OCC (stereo not given) | 80% (inactive)

Row | Structure (SMILES) | survival
73 | COc1ccc(Nc2c3c(nc4ccc(NC(=O)c5cc(Cl)ccc5OC)cc24)CCCC3)cc1OC | 70% (inactive)
74 | Cc1cccc(Cn2c(=O)n(Cc3ccc4c(c3)OCO4)c(=O)c3oc4ccccc4c32)c1 | 77% (inactive)
75 | COc1ccc(-c2nc3cc(C(C)C)ccc3o2)cc1NC(=O)c1ccc(C)c(Cl)c1 | 21% (active)
76 | O=C(Cn1cnc2c(cnn2-c2ccccc2)c1=O)c1ccccc1 | 55% (inactive)
77 | O=C(NCC(c1cccs1)S(=O)(=O)c1ccccc1)c1ccc(C(F)(F)F)cc1 (stereo not given) | 90% (inactive)
78 | COc1ccc2c(C)c(CCC(=O)NCc3ccccc3Cl)c(=O)oc2c1C | 63% (inactive)
79 | Cc1ccc(CNc2ncnc3c2cnn3-c2ccc(C)cc2C)cc1 | 77% (inactive)
80 | CC(=O)Nc1nonc1-c1nnc(SCC(=O)Nc2ccc(C)c(Cl)c2)n1C | 60% (active)
81 | COC(=O)c1ccc(NC(=O)CC2C(=O)N(c3ccccc3)C(=O)N2Cc2ccc(F)cc2)cc1 (stereo not given) | 55% (inactive)
82 | O=c1oc2ccccc2cc1-c1cn2cc(Cc3cc(Cl)ccc3Cl)sc2n1 | 52% (active)
83 | COc1ccc(-c2nsc(NC(=O)COc3ccccc3OC)n2)cc1 | 61% (inactive)
84 | COc1ccc(C(=O)NCC(c2ccco2)S(=O)(=O)c2ccc(F)cc2)cc1 (stereo not given) | 68% (inactive)
85 | CCN(Cc1nc(-c2ccc(OC)c(OC)c2)no1)S(=O)(=O)c1ccc(OC)cc1 | 47% (inactive)
86 | Nc1c(-c2nc(-c3ccc(Cl)cc3)cs2)c2ccccn2c1C(=O)c1ccc2c(c1)OCO2 | 101% (inactive)
87 | O=C(O)CC(NC(=O)Cc1ccccc1)c1ccccc1 (stereo not given) | 99% (inactive)
88 | CC(=O)Nc1nonc1-c1nnc(SCc2ccccc2C)n1C | 42% (active)
89 | COc1ccc(-c2nsc(NC(=O)c3oc4cc(C)c(C)cc4c3C)n2)cc1 | 67% (inactive)
90 | CCn1cc(C(=O)N(C)Cc2ccccc2)c(=O)c2cc(S(=O)(=O)N3CCc4ccccc4C3)ccc21 | 65% (inactive)
91 | COc1cc(OC)cc(-n2c(=O)c3ccccc3n(Cc3ccccc3C#N)c2=O)c1 | 128% (inactive)
92 | Cc1ccc2c(CNCCc3ccc(Cl)cc3)c(C(=O)O)n(Cc3ccc(F)cc3)c2c1 | 8% (active)
93 | COc1ccc(-c2cc(C(F)(F)F)nc(NCc3ccc(Cl)cc3)n2)cc1 | 3% (active)
94 | COc1ccc(-c2cc(C(F)(F)F)n3nc(C(=O)Nc4cc(Cl)cc(Cl)c4)cc3n2)cc1 | 86% (inactive)
95 | Cc1ccc(C)c(N2CCN(C(=O)c3nn(C)c4c3CS(=O)(=O)c3ccccc3-4)CC2)c1 | 49% (active)
